Active and inactive are the calls of the source. Unless noted, no rule for the calls is given here.

The text below walks through data of PubChem BioAssay.

Test [1] in a line: HepG2 liver cancer cell viability effects, profiling panel, resazurin fluorescence, 24 h, PK04 Diversity Set (AID 1172). Also: test concentration not given here. As to conditions: higher = more signal.
Test [2] in a line: basal S. cerevisiae growth modulation, no modifier, primary screen, OD600, strain BY4716, 24 h, basal condition (AID 1173). The settings on record: OD600, 24 h, higher = more signal, called active from +8 up or from −8 down.
Test [3] in a line: MM1S myeloma cell viability, profiling panel, resazurin fluorescence, basal, 24 h, PK04 Diversity Set (AID 1174). Also: test concentration not given here. The settings on record: higher = more signal, called active from +8 up or from −8 down.
Test [4] deals with Dihydroorotate dehydrogenase (quinone), mitochondrial (Plasmodium falciparum (isolate 3D7)) (UniProt Q08210). In words: PfDHODH enzyme inhibitors, primary screen, biochemical, C-terminal His tag, absorbance 600 nm (AID 1175).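 Also: recombinant parasite enzyme with a five histidine tag at its C terminus; test concentration not given here.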 As to conditions: DCIP absorbance 600 nm, higher = more signal, called active from +8 up or from −8 down.
Sequence of Dihydroorotate dehydrogenase (quinone), mitochondrial (Plasmodium falciparum (isolate 3D7)) (Q08210 whole entry, looked up): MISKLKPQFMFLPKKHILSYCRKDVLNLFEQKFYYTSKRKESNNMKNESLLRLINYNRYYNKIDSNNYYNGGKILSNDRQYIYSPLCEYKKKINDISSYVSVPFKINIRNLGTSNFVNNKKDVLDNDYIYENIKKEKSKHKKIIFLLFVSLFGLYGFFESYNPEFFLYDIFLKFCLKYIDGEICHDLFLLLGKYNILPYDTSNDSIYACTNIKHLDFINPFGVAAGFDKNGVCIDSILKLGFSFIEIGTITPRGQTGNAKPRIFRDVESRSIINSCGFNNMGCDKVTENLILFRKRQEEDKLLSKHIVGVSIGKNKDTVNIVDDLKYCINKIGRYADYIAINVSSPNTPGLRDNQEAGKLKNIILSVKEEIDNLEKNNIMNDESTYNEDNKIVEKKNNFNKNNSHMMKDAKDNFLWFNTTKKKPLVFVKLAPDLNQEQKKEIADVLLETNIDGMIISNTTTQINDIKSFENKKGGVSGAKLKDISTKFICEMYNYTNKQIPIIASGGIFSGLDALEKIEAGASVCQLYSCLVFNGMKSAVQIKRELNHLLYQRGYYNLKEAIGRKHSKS
A short description of test [5]: P. aeruginosa biofilm formation inhibitors, primary screen, strain PAO1, LB-PBS medium, absorbance 600 nm (AID 1176). Also: test concentration not given here. As to conditions: P. aeruginosa PAO1 growth/biofilm, A600, 12 h; higher = more signal.
A short description of test [6]: S. cerevisiae RM11-1a growth modifiers, primary screen, strain RM11-1a, OD600, basal, 24 h (AID 1177).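 Also: cultures grown under basal conditions with no added stressor; test concentration not given here.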 As to conditions: OD600, 24 h, higher = more signal, called active from +8 up or from −8 down.
A short description of test [7]: E. coli acrAB mutant growth effects, primary screen, E. coli filamentation inducers, strain DRC39, OD650, 24 h (AID 1178).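 Also: growth measured as culture turbidity by optical density at 650 nm; test concentration not given here.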 The settings on record: higher = more signal, called active from +8 up or from −8 down.
A short description of test [8]: E. coli acrAB mutant growth effects, primary screen, E. coli filamentation inducers, strain DRC39, OD650, 48 h (AID 1179).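 Also: screen aims at cell division blockers that make cells filament.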 The settings on record: E. coli DRC39 delta-acrAB growth, higher = more signal, called active from +8 up or from −8 down.
Test [9] is described as follows: RPMI8226 myeloma cell viability, profiling panel, resazurin fluorescence, basal, 24 h, PK04 Diversity Set (AID 1180).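 Also: RPMI8826 multiple myeloma cell line at 5000 cells per well; test concentration not given here.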 The settings on record: higher = more signal. (Alamar Blue is a resazurin reagent that responds to reducing activity.)
Test [10] has as its target E3 ubiquitin-protein ligase XIAP (Homo sapiens) (UniProt P98170). In words: XIAP binders, primary screen, biophysical, small-molecule microarray, fluorescence 635 nm (AID 1181).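 Also: score merges 667 nm emission and signal to noise over triplicate slides.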 As to conditions: small-molecule microarray binding, higher = more signal.

Sequence of E3 ubiquitin-protein ligase XIAP (Homo sapiens) (P98170 whole entry, looked up): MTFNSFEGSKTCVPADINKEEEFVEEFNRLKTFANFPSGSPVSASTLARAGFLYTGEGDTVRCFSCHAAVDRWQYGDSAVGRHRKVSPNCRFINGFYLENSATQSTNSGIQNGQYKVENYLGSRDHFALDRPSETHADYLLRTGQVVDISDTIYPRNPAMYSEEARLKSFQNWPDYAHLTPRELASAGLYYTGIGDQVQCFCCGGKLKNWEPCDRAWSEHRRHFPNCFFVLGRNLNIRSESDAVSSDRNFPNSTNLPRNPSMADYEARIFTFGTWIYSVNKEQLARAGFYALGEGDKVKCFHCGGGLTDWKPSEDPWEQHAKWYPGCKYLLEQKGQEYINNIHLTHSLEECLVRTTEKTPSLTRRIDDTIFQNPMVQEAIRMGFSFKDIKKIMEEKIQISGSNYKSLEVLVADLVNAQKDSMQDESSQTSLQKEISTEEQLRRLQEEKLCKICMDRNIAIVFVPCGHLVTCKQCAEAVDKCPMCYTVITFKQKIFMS

Consider `CN(C)C(=O)[C@]1(Cc2ccccc2)N=C(c2ccc(OCCCO)cc2)O[C@@H]1c1ccccc1N=[N+]=[N-]`, for which the z-score was -0.274 in [1]; -1.43 (inactive) in test [2]; -2.64 (inactive) in test [3]; -0.0837 (inactive) in test [5]; 1.29 (inactive) in test [6]; 0.349 (inactive) in test [7]. The z-score in test [8] was 0.908 (inactive); in [9] it was -2.58. Besides, the results for the composite z-score in test [4] and in [10] were 0.9 (inactive) and 0.237, respectively.

Consider `COCCCNC(=O)[C@@]1(Sc2ccc(C)cc2)CC(=O)N(Cc2ccccc2Cl)[C@@H]1c1ccc(CO)cc1`, for which the z-score is 0.683 in test [1]; -0.209 (inactive) in test [2]; 0.306 (inactive) in test [3]; 0.366 (inactive) in [5]; -0.964 (inactive) in test [6]; 1.08 (inactive) in test [7]. For the same compound, the values for the z-score in [8] and in test [9] were 0.709 (inactive) and 0.761, respectively. Also, the values for the composite z-score in test [4] and in test [10] were -1.08 (inactive) and 0.145, respectively.

For `CO[C@H]1O[C@H](CO)[C@@H](OC(=O)Nc2ccc(Oc3ccccc3)cc2)[C@H](OC(=O)Nc2ccc3c(c2)OCO3)[C@@H]1OC(=O)Nc1ccc2c(c1)OCO2`, the z-score in test [1] was -1.01; in test [2], 0.77 (inactive); in [3] it was -0.949 (inactive); in [5], 1.39 (inactive); in [6], 2.65 (inactive); in test [7], 0.759 (inactive). The values for the z-score in test [8] and in [9] were -0.0218 (inactive) and -0.793, respectively. The composite z-score in test [4] is 0.0357 (inactive); in [10], 0.222.

Consider `C=C(CCCC)C(=O)CC[C@H](OC(=O)c1cccnc1)c1ccc(OCCO)cc1`, for which the z-score in test [1] is -0.91; in test [2], -0.329 (inactive); in [3], -3.27 (inactive); in test [5] it was 1.09 (inactive); in test [6], 1.32 (inactive); in test [7], -0.911 (inactive). The z-score in test [8] was -0.855 (inactive); in [9] it was -3.01. Moreover, the composite z-score is -0.816 (inactive) in [4] and 0.0322 in [10].

For the compound `COC(=O)[C@@]1(Cc2ccccc2)[C@H]2c3cc(C(=O)N4CCCC4)n(Cc4ccc(O)c(OC)c4)c3C[C@H]2CN1C(=O)c1ccccc1`, the z-score in [1] was -1.82; in [2] it was 1.93 (inactive); in [3] it was -0.948 (inactive); in [5], 0.675 (inactive); in [6] it was 1.8 (inactive); in test [7] it was -1.12 (inactive). Besides, the z-score in test [8] is -0.697 (inactive); in test [9] it was -2.74. Further, the composite z-score in [4] was 0.05 (inactive); in [10], 0.224.

For `COc1ccc(CCNC(=O)[C@@]2(c3ccc([N+](=O)[O-])cc3)CC(=O)N(CC34CC5CC(CC(C5)C3)C4)[C@@H]2c2ccc(CO)cc2I)cc1`, the z-score in test [1] is -1.49; in test [2] it was 0.0097 (inactive); in [3] it was -1.81 (inactive); in test [5], 1.8 (inactive); in test [6], 0.437 (inactive); in test [7] it was 0.0777 (inactive). For the same compound, the results for the z-score in test [8] and in test [9] were 0.223 (inactive) and -1.79, respectively. The composite z-score in [4] was 0.387 (inactive); in test [10], -0.195.

Regarding `COCCCNC(=O)[C@@]1(Cc2ccccc2)N=C(c2ccc(OCCCO)cc2)O[C@H]1c1ccccc1CN=[N+]=[N-]`, the z-score in test [1] is -0.708; in [2], -0.176 (inactive); in test [3], -0.78 (inactive); in [5] it was 0.95 (inactive); in test [6] it was 0.499 (inactive); in test [7] it was 0.0347 (inactive). Further, the figures for the z-score in [8] and in [9] were 0.134 (inactive) and -1.22, respectively. For the same compound, the values for the composite z-score in [4] and in [10] were -0.453 (inactive) and 0.0607, respectively.

In the case of `O=C1C2C=CC(C(O)c3cc(C(F)(F)F)cc(C(F)(F)F)c3)N(Nc3ccccc3)C2C(=O)N1c1ccccc1` (stereo not given), the z-score in [1] is -0.621; in test [2], -3.15 (inactive); in test [3], -1.87 (inactive); in test [5] it was 1.41 (inactive); in test [6] it was 0.596 (inactive); in [7] it was -0.921 (inactive). Also, the values for the z-score in test [8] and in [9] were -0.284 (inactive) and -2.49, respectively. Moreover, the composite z-score in [4] is 0.399 (inactive); in [10] it was 0.0191.

Consider `CCOC(=O)C[C@H]1[C@H](OC(=O)c2cc3ccccc3oc2=O)[C@@H](NC(=O)CC(C)C)c2cc(OCCCO)ccc2N1C(=O)c1ccccc1`, for which the z-score in test [1] was -0.683; in test [2], -1.9 (inactive); in test [3] it was 0.338 (inactive); in test [5], -1.39 (inactive); in test [6], -0.544 (inactive); in test [7], 1.94 (inactive). In addition, the z-score in test [8] was 1.08 (inactive); in test [9], -0.0988. Also, the composite z-score in [4] is -2.94 (inactive); in [10], -0.117.

Consider `CC(C)CCC[C@@H](C)[C@H]1CC[C@@]2(C)C3=C(CC[C@]12C)[C@@]1(C)CC[C@H](OC(=O)c2ccc(C(F)(F)F)nc2)C(C)(C)C1CC3` (stereo not given in full), for which the z-score was 0.305 in test [1]; -0.473 (inactive) in [2]; 0.175 (inactive) in test [3]; 0.188 (inactive) in test [5]; -2.03 (inactive) in test [6]; 0.634 (inactive) in test [7]. For the same compound, the z-score in test [8] is 0.762 (inactive); in test [9], 0.605. Further, the values for the composite z-score in test [4] and in test [10] were -1.08 (inactive) and -0.161, respectively.

For the compound `CCOC(=O)C1=CCC(c2ccc(F)cc2)N(S(=O)(=O)c2ccc(C)cc2)C1` (stereo not given), the z-score in [1] is -0.175; in test [2], 1.47 (inactive); in test [3], -0.866 (inactive); in [5], 0.766 (inactive); in test [6], 0.241 (inactive); in [7] it was -0.614 (inactive). Moreover, the z-score in [8] was -0.124 (inactive); in test [9], -1.76. Further, the composite z-score in test [4] is -0.217 (inactive); in test [10], 0.206.

In the case of `C[N+](C)(C)CCCC[C@@H]1NC(=O)[C@@H]2C[C@H](C(=O)NCCCCCCNC(=O)CS)[C@H](c3ccc(O)cc3)N2C1=O`, the z-score in test [1] was -0.206; in test [2], 1.4 (inactive); in test [3] it was -0.387 (inactive); in test [5], -0.282 (inactive); in [6], 0.144 (inactive); in test [7], -0.253 (inactive). The z-score is -0.135 (inactive) in test [8] and -0.437 in test [9]. Also, the composite z-score in test [4] is -0.206 (inactive); in test [10] it was -0.0911.
